Compound activity as filed in PubChem BioAssay.
An excerpt weighted towards active compounds, which were near 9.2% of everything screened.
FLuc modulator – counter-screen for miR-21 project: firefly luciferase inhibitors or activators; purified FLuc, Km substrates, luminescence inhibition; Potency, µM (titrated, usually from 57.5 µM), actives largely listed as inhibitors; AID 588342; actives 6.9% (n = 360,000); note: nearly all actives have a fitted effect of over 55% in size
Target sequence (P08659 whole entry, looked up): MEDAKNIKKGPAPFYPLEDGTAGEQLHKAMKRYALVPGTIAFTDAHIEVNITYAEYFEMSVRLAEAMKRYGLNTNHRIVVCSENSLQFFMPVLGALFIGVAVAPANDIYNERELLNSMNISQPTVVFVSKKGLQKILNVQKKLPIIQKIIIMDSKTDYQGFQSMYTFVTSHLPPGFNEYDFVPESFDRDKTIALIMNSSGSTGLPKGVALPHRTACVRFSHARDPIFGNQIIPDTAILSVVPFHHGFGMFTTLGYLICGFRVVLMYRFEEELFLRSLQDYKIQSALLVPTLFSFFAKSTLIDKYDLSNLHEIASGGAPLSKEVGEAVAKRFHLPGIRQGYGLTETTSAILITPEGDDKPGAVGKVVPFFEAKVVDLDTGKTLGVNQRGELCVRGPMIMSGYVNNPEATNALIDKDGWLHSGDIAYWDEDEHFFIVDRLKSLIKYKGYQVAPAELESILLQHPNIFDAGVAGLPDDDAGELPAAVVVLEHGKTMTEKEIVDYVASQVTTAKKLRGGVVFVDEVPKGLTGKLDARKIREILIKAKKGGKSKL
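Purified P. pyralis luciferase, 10 nM final, with Km-level 10 uM D-luciferin and 10 uM ATP in 50 mM Tris acetate pH 7.5, 10 mM Mg acetate, 0.01% Tween-20, 0.05% BSA; 6-point qHTS titration about 60 µM downward; luminescence read.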
Rab9 prom act – activates the Rab9 promoter; actives 2.8% (n = 320,000); Huh7 Rab9 promoter-luciferase reporter, luminescence, 24 h; AID 485297; Potency, µM (titrated, usually from 9.22 µM), usual class: activators; note: nearly all actives have a fitted effect of over 60% in size
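Promoter activation is measured as luciferase luminescence in Huh7 cells stably transfected with a Rab9 promoter–luciferase construct, following 24 h compound exposure at 37 °C and 10 min reagent incubation at ambient temperature.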
ELG1 genotox – inducers of genotoxicity in HEK293T ELG1-luciferase cells; HEK293T ELG1-luciferase reporter, luminescence, 16 h; Potency, µM (highest dose often 46 µM), usual class: activators; actives 1.3% (n = 330,000); AID 504466; note: nearly all actives have a fitted effect of over 60% in size
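Genotoxicity was scored as increased ELG1-luciferase reporter signal, measured by ONE-Glo luminescence (30 min, room temperature). Compound or vehicle exposure of the HEK293T reporter cells lasted 16 hr at 37°C.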
NPC1 prom act – activators of NPC1 promoter; Potency, µM (doses to about 9.22 µM), most hits filed as activators; actives 2.4% (n = 320,000); Huh7 NPC1 promoter luciferase reporter, 24 h; note: nearly all actives have a fitted effect of over 60% in size
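In 1536-well qHTS, Huh7 cells harboring an NPC1 promoter–luciferase construct received compound for 24 h; activation was quantified by luminescence following luciferase reagent addition.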
SMN2 splice up – enhancers of SMN2 splice variant expression; HEK293 SMN2-luciferase splicing reporter, luminescence, 30-36 h; Potency, µM (top dose mostly 46.1 µM), hits mostly activators; actives 2.8% (n = 210,000); AID 1458; note: nearly all actives have a fitted effect of over 55% in size
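qHTS luciferase splicing reporter: luminescence rises when SMN2 exon 7 is included in transfected HEK293 cells. Compound exposure lasted 30-36 h at 37C, with 4.5 mM final sodium butyrate as control, followed by a ONE-Glo read.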
ELG1 repair inh – inhibitors of ELG1-dependent DNA repair in HEK293T cells. Potency, µM (highest dose often 46.1 µM), usual class: inhibitors. actives 2.3% (n = 330,000). HEK293T ELG1-luciferase reporter, luminescence, 16 h; DNA damage induced by 5-fluorouridine; note: nearly all actives have a fitted effect of over 55% in size
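Cells (2,000 per well) received 5-fluorouridine plus test compound or DMSO and were incubated 16 hr at 37 °C, 5% CO2. Luciferase activity was read by luminescence 30 min after ONE-Glo addition; signal suppression marked inhibition of damage-induced ELG1 function.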
A number is an active result; n = inactive; u = inconclusive; x = no result given; ! = a repeat was not active. Calls come from the whole dose curve; as a rule, active = well fitted curve in the direction sought with a large enough effect; inconclusive = small, poorly fitted or top-dose-only effect, or another doubt; inactive = no such curve, though single readings can be large; an effect the other way counts as inactive or inconclusive.

SMILES | FLuc modulator | Rab9 prom act | ELG1 genotox | NPC1 prom act | SMN2 splice up | ELG1 repair inh
CC(C)(C)c1ccc(NC(=O)C(=O)C2C(=O)Nc3ccccc32)cc1 (centres undefined) | 12µM | n | n | n | n | n
O=C(Nc1cc(-c2ccccc2)cs1)c1ccco1 | 7.6µM | 3.5µM | 16µM | u | x | u
CCOc1ccc(C(=O)N/N=C/c2ccc(-c3ccc(S(=O)(=O)Nc4ncccn4)cc3)o2)cc1 | 19µM | n | n | n | n | n
Cc1ccc2nc(SC(C)C(=O)N3CCCC3)[nH]c2c1 (centres undefined) | u | u | u | n | 11µM | u
O=C(N/N=C/c1ccccc1[N+](=O)[O-])c1ccc2c(c1)OCCO2 | 0.24µM | u | u | 0.63µM | x | u
Clc1ccccc1Cc1cn2cc(-c3ccccc3)nc2s1 | 0.17µM | x | x | x | 2.5µM | x
Cc1cc(C(=O)CN2C(=O)CCC2=O)c(C)n1Cc1ccccc1 | u | n | u | n | n | u
CS(=O)(=O)n1nc(-c2ccco2)nc1NCc1ccccc1Cl | n | x | x | x | n | x
Cc1ccc(C(=O)N/C(=C\c2ccc(-c3cc(Cl)ccc3Cl)o2)C(=O)NCc2cccnc2)cc1 | 19µM | u | n | u | n | u
O=C(O)c1c2c(nc3ccccc13)-c1ccccc1CC2 | 11µM | n | n | n | x | n
Cn1c(/C(C#N)=C/c2ccncc2)nc2ccccc21 | n | n | n | n | n | n
FC(F)(F)c1cnc(-c2cnc(-c3cccnc3)nc2)c(Cl)c1 | u | 3.98µM | u | 2.51µM | 12.6µM | u
Cc1ccc(NC(=O)/C=C/c2cccc(C(F)(F)F)c2)cc1 | u | n | n | n | x | n
COC(=O)c1sc(-c2ccc(C(C)(C)C)cc2)cc1NC(=O)COCC(=O)O | 3.79µM | n | n | n | x | n
Cc1ccccc1OCc1nnc(SCC(=O)Nc2ccc3nc(SCC(=O)NC(C)(C)C)sc3c2)n1C | n | n | n | n | n | u
N#Cc1cccc(N=Cc2c(O)ccc3ccccc23)c1 | n | n | n | n | n | n
N#Cc1ccc(NCC(=O)Nc2ccc3c(c2)OCCO3)cc1 | u | n | n | n | n | n
CCCCOc1ccc(S(=O)(=O)Nc2cccc(-c3ccc(N4CCOCC4)nn3)c2)cc1 | 13µM | x | x | x | x | x
O=C1CN(c2nc3nonc3nc2N2CCCCC2)CCN1 | n | n | n | n | x | n
Cc1ccc(CNC(=O)c2ccc(NC(=O)CCS(=O)(=O)c3cccs3)cc2)cc1 | n | n | n | n | n | n
COc1ccc(C(=O)N2CCN(c3ccccc3OC)CC2)cc1 | n | n | n | n | n | n
c1ccc(C2CSc3ccccc3N2)cc1 (centres undefined) | 21µM | n | u | u | x | u
CC(C)(C)C(=O)Nc1nnc(SCc2ccc(F)cc2)s1 | u | n | u | n | n | u
O=C(CSc1c2c(nc3ccc(Cl)cc13)CCCC2)N1CCN(c2cccc(Cl)c2)CC1 | n | x | x | x | n | x
Cc1ccc(NC(=O)Cn2ncc(Cl)c(Cl)c2=O)cc1S(=O)(=O)N1CCCCC1 | n | n | n | n | x | 15µM
SMILES | FLuc modulator | Rab9 prom act | ELG1 genotox | NPC1 prom act | SMN2 splice up | ELG1 repair inh
Cc1ccc2nc(Cl)nc(-c3ccccc3)c2c1 | n | n | n | n | x | n
Cc1nnc(SCC(=O)Nc2nc(-c3ccc(F)cc3)cs2)[nH]c1=O | 16.9µM | n | n | n | n | n
CCn1c(C)nc2cc(C(=O)NNC(=S)Nc3ccc(Cl)cc3)ccc21 | u | n | n | n | x | n
Cc1ccccc1-c1noc(-c2cccs2)n1 | 7.57µM | 2.82µM | u | u | u | u
CCOC(=O)Cc1csc(NC(=S)NC(=O)c2ccccc2Br)n1 | 21µM | n | n | n | x | u
O=c1cc(/C=C/c2ccccc2)oc2c1ccc1ccccc12 | u | n | n | n | n | 18µM
COc1ccc(/C=N/N=C2\SC(CC(=O)O)C(=O)N2c2ccccc2)c(OC)c1 (centres undefined) | u | n | n | n | n | n
COC(=O)c1ccc(CSc2ncnc3c2nnn3-c2ccc(OC)cc2)o1 | 21.3µM | n | n | n | n | n
Cc1ccsc1C(=O)NCCC(c1ccccc1)c1ccccc1 | n | n | n | n | n | n
COc1ccc(-n2nnc3c(SCC(=O)c4ccccc4)ncnc32)cc1 | u | n | n | n | n | n
CCCS/C(N)=N/N=C/c1ccccc1O | 9.5µM | 2.5µM | 3.2µM | 2.8µM | 11µM | u
Cc1onc(-c2ccccc2Cl)c1C(=O)Nc1nc2ccc(S(C)(=O)=O)cc2s1 | 12µM | n | n | n | n | u
C/C(=N\OC(=O)c1ccc(F)cc1)c1sc(-c2ccccc2)nc1C | n | 1.6µM | u | 2µM | 20µM | u
COc1ccc(S(=O)(=O)N2CCCCCC2)cc1N(C)S(=O)(=O)c1ccc(C)cc1 | n | n | n | n | x | u
NS(=O)(=O)c1ccc(NC(=S)NCc2ccco2)cc1 | n | n | n | n | x | n
CC(/C=N/NC(=O)c1cccc(F)c1)=C\c1ccccc1 | 2.39µM | 0.398µM | u | 0.501µM | x | u
O=C(CC1N=C2c3ccccc3N=C(SCC(=O)Nc3ccccc3F)N2C1=O)NCc1ccc2c(c1)OCO2 (centres undefined) | n | x | x | x | n | x
Cc1cccc(N2CCN(CC(=O)Nc3ccc(S(=O)(=O)N4CCOCC4)cc3)CC2)c1C | n | n | n | n | x | 15µM
Cc1cc(C(=O)COC(=O)c2cc(Cl)ccc2N)c(C)n1Cc1ccco1 | 2.4µM | 2.5µM | 9.2µM | 3.5µM | 14µM | u
Cc1ccc2cn[nH]c2c1NC(N)=S | u | n | u | n | n | u
CCOc1ccc(N/C(=N/c2nc(C)cc(C)n2)NC(=O)CC)cc1 | n | n | n | n | x | 18.3µM
CC1(C)CC(=O)C2=C(C1)Oc1nc3ccccc3cc1C2C(C#N)C#N (centres undefined) | u | n | n | n | n | 23µM
COc1ccc(/C=C/C(=O)OCC(=O)Nc2ccc(OC)c(S(=O)(=O)N3CCCCC3)c2)cc1 | 6.01µM | n | n | n | n | n
COc1ccc(CN2C(=O)C(NC(=O)c3ccc(C)cc3)(C(F)(F)F)N=C2c2ccccc2)cc1 (centres undefined) | n | x | x | x | n | x
CC(=O)OCC(=O)Nc1ccc([N+](=O)[O-])cc1Cl | n | n | n | n | n | n
Brc1ccc(/C=N/Nc2nc3ccccc3o2)cc1 | 1.51µM | 1.12µM | u | 1.58µM | x | u
Oc1[nH]c(N=C2N=c3ccccc3=N2)c2ccccc12 | 1.3µM | u | 6.5µM | 3.2µM | x | u
